Compounds without any hit were thinned out: in the full panel of roughly 83,000, 20% have a hit.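 Method: cells in 96-well plates; compound added at one concentration; 48 h incubation; percent growth measured; values under 10 scored active.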 Values without a mark were called inactive. The source made the active and inactive calls.
tested on: UACC-62 melanoma; test: NCI-60 one-dose screen, 48 h (100 = growth as untreated, 0 = no growth, -100 = all killed); details: 10 µM

| SMILES | growth |
| --- | --- |
| CSc1cc(SC)ncn1 | 93.7% |
| CCOC(=O)CNC(=O)CCCCSc1ncnc2nc[nH]c12 | 94.9% |
| COc1ccc(OC)c(/C=C/c2nc(SCc3ccccc3)n(-c3ccc(Cl)cc3)n2)c1 | 33.9% |
| c1ccc(C(NC2CC3CCC2C3)c2ccccc2)cc1 (centres undefined) | 87.2% |
| CN1CCC2(CC1)NC(=O)c1c(c3ccc(Cl)c(Cl)c3n1C)C2C#N (centres undefined) | -69.4% (active) |
| O=[N+]([O-])c1cccc(N=Cc2ccc3c(c2)OCO3)c1 | 105% |
| Nc1cc2c(cc1Cl)-c1ccc([N+](=O)[O-])cc1/C2=N\O | 78% |
| COc1ccc(OC)c2c1C(=O)CC2C (centres undefined) | 96.4% |
| N#CSCC1CC(O)(c2ccccc2)CC(c2ccc(Cl)cc2)O1 (centres undefined) | 56.5% |
| CCOC(=O)C1CCc2c(ccc3ccccc23)N1CCC#N (centres undefined) | 91% |
| Fc1ccc(-c2nnc(-c3c(-c4ccc(F)cc4)nc4ccccn34)o2)cc1 | 92.2% |
| O=C1/C(=C/c2ccc(Cl)cc2)SC(=Nc2ccc(Cl)cc2)N1Cc1nc2ccccc2[nH]1 | 64.6% |
| CO/N=C(/C(=O)NC1C(=O)N2C(C(=O)O)=C(COC(N)=O)CSC12)c1ccco1 (centres undefined) | 103% |
| COc1ccc(C2CC(c3ccc(N(C)C)cc3)=NN2c2ccc(S(N)(=O)=O)cc2)cc1 (centres undefined) | 62.3% |
| CN(C)CCNC(=O)c1cccn2c(=O)c3cc4ccccc4cc3nc12 | -56% (active) |
| Oc1[nH]c2ccc(Cl)cc2c1/C=c1/ccc2c(c1)N=C(c1cccs1)N=2 | 53.6% |
| Nc1ccc2c(c1)Cc1cc(N)c(Br)cc1-2 | 96.7% |
| Cc1ccc(Nc2nnc(-c3cc(-c4ccncc4)n(-c4ccccc4)n3)s2)cc1 | 83.9% |
| O=C(N/N=C\c1cc(Cl)ccc1[N+](=O)[O-])c1ccco1 | 101% |
| COc1ccc2c(c1)sc1nc(-c3ccccc3)c(-c3ccsc3)n12 | 36.3% |

| SMILES | growth |
| --- | --- |
| O=C(N/N=C/c1ccccc1O)C(O)(c1ccccc1)c1ccccc1 | 51.9% |
| CCCCCCCCCCCCC1C/C=C\CCCC(=O)O1 (centres undefined) | 108% |
| O=C(Nc1cccc(Br)c1)c1cc(=O)[nH]c2ccccc12 | 80.9% |
| CC(C)=CCc1ccc(O)c(=O)cc1C(C)C | 14.3% |
| Cc1occc1-c1nnc(SCC(=O)c2ccc(NC(=O)CC(C)C)cc2)o1 | 104% |
| CC(C)=NNc1ncnc2c1ncn2C1OC(CO)C(O)C1O (centres undefined) | 34.7% |
| CCCCCCCCCCCCCC[n+]1ccc(C(N)=O)cc1 | 0.667% (active) |
| COc1ccc(Cl)cc1C(=O)Nc1nc2ccc(Cl)cc2s1 | 91.5% |
| O=C(CSSCC(=O)c1ccc(Cl)cc1)c1ccc(Cl)cc1 | 57.8% |
| O=[P@@]1(c2ccccc2)O[C@H](COCc2ccccc2)[C@@H](OCc2ccccc2)[C@H](OCc2ccccc2)[C@H]1O | 50.8% |
| Nc1ncn([C@@H]2O[C@H](CO)[C@@H](O)[C@H]2O)c(=O)n1 | 12.5% |
| CCCCOC(=O)Oc1ccc(C(=O)Oc2ccc(OCC)cc2)cc1 | 104% |
| O=C1c2ccc3c4c(ccc(c24)C(=O)N1CCNCc1ccccc1)C(=O)N(CCNCc1ccccc1)C3=O | -31.6% (active) |
| CCn1cc(C(=O)O)c(=O)c2cnc(N3CCCC3)nc21 | 108% |
| Cc1ccc(-c2nc(/C=C3/C(=O)N(C)c4ccc(F)cc43)c3ccccn23)cc1 | 97.8% |
| COc1ccc(OC)c(/C=C/c2nc(SC)n(-c3ccc(Cl)cc3)n2)c1 | 49.5% |
| COc1cccc(-c2cc(-c3cccc(NS(C)(=O)=O)c3)nc(N)c2C#N)c1O | 52.9% |
| CC1CN(Cc2ccccc2)C(=O)NC1=O (centres undefined) | 96% |
| Cc1cn(C2CCCCO2)c(=O)nc1NO (centres undefined) | 104% |

Reference: PubChem BioAssay (NCI)
